In PubChem BioAssay (NCATS):
Records with an inconclusive call do not appear. Activity calls are given as the source filed them. Unless noted, calls follow the shape of the dose curve; as a rule, active = well fitted curve in either direction with a large enough effect (not every such curve was filed as active); inconclusive = small, poorly fitted or top-dose-only effect, or another doubt; inactive = flat fitted curve, though single readings scatter.

Tests used:
[1] = AP1 Signaling Pathway (AID 357); conditions: ME-180 AP-1-bla reporter, EGF-induced, beta-lactamase ratio, 5 h; at 7.69 µM (top of the series) unless noted; also: % is scaled to controls: 0 for no effect and ±100 for the full control effect
How it was run: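 Titration-series screen for positive or negative modulators of EC50 EGF-induced signaling in ME-180 cells carrying an AP-1-driven beta-lactamase reporter. After 5 hours at 37 degrees Celsius, CCF4 460nm/530nm emission ratio gave %Activity; AC50 values derived.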

[2] = biological target: Cytochrome P450 1A2 (Homo sapiens) (UniProt P05177); experiment: p450-cyp1a2 (AID 410; calls by dose curve; also: potency is read from the fitted curve at half-maximal effect;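 as to activity change, negative = inhibition: -100% = full effect of reference inhibitor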)
Chain of Cytochrome P450 1A2 (Homo sapiens) (P05177 whole entry, looked up): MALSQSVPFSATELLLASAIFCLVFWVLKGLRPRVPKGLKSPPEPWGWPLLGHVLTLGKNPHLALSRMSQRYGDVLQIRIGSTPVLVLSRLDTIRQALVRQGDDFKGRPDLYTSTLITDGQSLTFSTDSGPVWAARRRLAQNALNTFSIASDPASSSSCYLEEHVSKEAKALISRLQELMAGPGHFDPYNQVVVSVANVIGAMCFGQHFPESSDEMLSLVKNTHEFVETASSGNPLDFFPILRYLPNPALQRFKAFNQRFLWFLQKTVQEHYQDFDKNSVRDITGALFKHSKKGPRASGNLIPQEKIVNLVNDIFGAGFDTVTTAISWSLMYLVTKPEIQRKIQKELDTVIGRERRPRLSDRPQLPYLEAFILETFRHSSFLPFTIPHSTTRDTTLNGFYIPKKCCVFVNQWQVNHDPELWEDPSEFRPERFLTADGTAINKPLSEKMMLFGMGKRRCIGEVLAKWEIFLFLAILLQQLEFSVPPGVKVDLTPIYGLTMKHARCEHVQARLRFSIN
How it was run: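 20nM CYP1A2 with 100uM Luciferin-ME (at Km) in 100mM KPO4; compound preincubated 10 min, NADPH regeneration added, 60 min at room temperature. Luciferin quantified by luminescence after detection reagent; normalized to 57 uM furafylline.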

[3] = NFAT Signaling Pathway (AID 444); conditions: Jurkat NFAT-bla M1, carbachol, beta-lactamase ratio, 5 h; at 7.69 µM (top of the series) unless noted;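 also: carbachol stimulus at about its EC50 of 1 µM final; % is scaled to controls: 0 for no effect and ±100 for the full control effect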
How it was run: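 Read-out: CCF4 FRET ratio (460 nm/530 nm) after 1 h RT dye loading, used for %activity and AC50 from titration series. Cells: Jurkat NFAT-β-lactamase/M1 line, treated with compound plus 1 uM carbachol for 5 h, 37 °C.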

[4] = Stat Signaling Pathway (AID 446); conditions: ME-180 SIE beta-lactamase reporter, IL-6 stimulated, 5 h; at 7.69 µM (top of the series) unless noted;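 also: ME-180 cervical cancer cells given 40 pM IL-6 alongside compound; SIE-controlled beta-lactamase reporter measured as 460/530 nm FRET emission ratio; % is scaled to controls: 0 for no effect and ±100 for the full control effect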
How it was run: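 ME-180 cells carrying a SIE-driven beta-lactamase reporter are stimulated with 40 pM IL-6 for 5 h at 37C in the presence of compound. The 460/530 nm FRET substrate ratio is read after 2.5 h at RT. Data are normalised to 300 pM IL-6 and to 125 nM JAK inhibitor controls.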

[5] = biological target: Glucocorticoid receptor (Homo sapiens) (UniProt P04150); experiment: GR-GFP Redistribution (AID 450;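 active = compounds whose dose series gives a full or clear partial fitted curve of increased nuclear translocation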; also: potency is read from the fitted curve at half-maximal effect); conditions: U2OS GR-GFP nuclear translocation, laser cytometry, 2 h
Chain of Glucocorticoid receptor (Homo sapiens) (P04150 whole entry, looked up, the tested form may be a part): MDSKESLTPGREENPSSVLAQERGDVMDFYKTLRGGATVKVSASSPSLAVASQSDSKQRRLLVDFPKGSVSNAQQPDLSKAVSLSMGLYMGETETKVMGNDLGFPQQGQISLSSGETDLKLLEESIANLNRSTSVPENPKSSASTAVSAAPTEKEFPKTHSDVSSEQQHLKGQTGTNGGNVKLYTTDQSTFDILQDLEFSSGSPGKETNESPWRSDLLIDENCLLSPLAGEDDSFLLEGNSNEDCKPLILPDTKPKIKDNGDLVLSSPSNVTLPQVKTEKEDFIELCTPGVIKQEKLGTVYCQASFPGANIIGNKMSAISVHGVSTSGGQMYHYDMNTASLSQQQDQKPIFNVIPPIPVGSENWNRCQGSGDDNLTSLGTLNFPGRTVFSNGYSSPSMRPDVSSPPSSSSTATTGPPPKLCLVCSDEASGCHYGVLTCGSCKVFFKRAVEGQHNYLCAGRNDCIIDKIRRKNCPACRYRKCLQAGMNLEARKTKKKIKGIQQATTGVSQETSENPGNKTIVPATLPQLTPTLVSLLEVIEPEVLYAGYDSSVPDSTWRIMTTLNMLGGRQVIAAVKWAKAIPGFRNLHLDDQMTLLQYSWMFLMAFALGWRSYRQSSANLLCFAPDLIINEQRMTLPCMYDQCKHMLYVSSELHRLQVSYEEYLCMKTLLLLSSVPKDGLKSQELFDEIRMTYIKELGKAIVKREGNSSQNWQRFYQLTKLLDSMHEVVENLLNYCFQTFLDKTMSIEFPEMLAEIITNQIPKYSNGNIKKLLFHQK

[6] = biological target: Glucocorticoid receptor (Homo sapiens) (UniProt P04150); experiment: GR-EFC Redistribution (AID 451; calls by dose curve; also: potency is read from the fitted curve at half-maximal effect); conditions: CHO-K1 GR-EFC translocation, beta-gal luminescence, 2 h
How it was run: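 Translocation of GR-ED fusion to nuclear EA restores b-gal, read by luminescence after 1 h room-temperature detection. Engineered CHO-K1 biosensor cells, 1,000/well, exposed 2 h at 37 C to titrations up to 46 uM final.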

[7] = biological target: Mitogen-activated protein kinase 10 (Mus musculus) (UniProt Q61831); experiment: JNK3 AlphaScreen Assay (AID 530);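 also: kinase came from lysate of stimulated human HepG2 cells; signal reports phosphorylation of biotinylated GST-cJun 1-79 at Ser73 with 10 µM ATP; % is scaled to controls: 0 for no effect and ±100 for the full control effect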
How it was run: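 Compound titrations were preincubated 15 minutes at room temperature with substrate, antibody and pre-activated JNK3-containing HepG2 lysate. Reactions were started with 10 uM ATP and stopped with EDTA-containing bead buffer for AlphaScreen detection.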

[8] = biological target: Cytochrome P450 3A4 (Homo sapiens) (UniProt P08684); experiment: qHTS Assay for Activators of Cytochrome P450 3A4 (AID 885; active = well fitted curve in the direction sought with a large enough effect; an effect the other way counts as inactive or inconclusive; also: nearly all actives have a fitted effect of over 65% in size)
Chain of Cytochrome P450 3A4 (Homo sapiens) (P08684 whole entry, looked up): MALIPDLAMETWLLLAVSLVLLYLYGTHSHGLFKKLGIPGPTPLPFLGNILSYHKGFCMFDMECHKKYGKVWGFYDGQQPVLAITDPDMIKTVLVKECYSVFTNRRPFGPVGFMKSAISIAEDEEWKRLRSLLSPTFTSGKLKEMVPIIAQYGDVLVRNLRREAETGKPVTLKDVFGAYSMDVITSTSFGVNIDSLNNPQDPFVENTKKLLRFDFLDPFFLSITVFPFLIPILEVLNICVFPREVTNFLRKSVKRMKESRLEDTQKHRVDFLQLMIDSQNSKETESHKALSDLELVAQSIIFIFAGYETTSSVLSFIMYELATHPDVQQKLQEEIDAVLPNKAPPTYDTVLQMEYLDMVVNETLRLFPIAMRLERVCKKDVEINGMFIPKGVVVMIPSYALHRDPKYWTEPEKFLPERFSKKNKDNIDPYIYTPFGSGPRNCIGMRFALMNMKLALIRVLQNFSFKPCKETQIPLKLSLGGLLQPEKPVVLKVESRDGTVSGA
How it was run: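 Human CYP3A4 (20 nM) with Luciferin-PPXE at 25 uM (its KM) in 200 mM KPO4; 10 min compound preincubation, then NADPH regeneration and 60 min reaction at RT. Luciferin read by luminescence; normalized to 57 uM ketoconazole full inhibition.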

[9] = qHTS Assay for Lipid Storage Modulators (AID 1519; calls by dose curve); conditions: Drosophila S3 cells, BODIPY lipid droplet/cell ratio, laser cytometry, cells loaded with oleic acid; for activity change, negative = inhibition: at 57.5 µM (top of the series)
How it was run: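 Cells seeded at 5,000 per well were treated with compounds over a concentration series and loaded with oleic acid (400 uM, as added). Lipid droplet fluorescence (488 nm excitation, 500-530 nm channel) was read by laser-scanning cytometry and normalized to 20 uM Triacsin C.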

[10] = Primary qHTS for small molecule stabilizers of the endoplasmic reticulum resident proteome: Secreted ER Calcium Modulated Protein (SERCaMP) assay (AID 1508630; active = well fitted curve in the direction sought with a large enough effect; an effect the other way counts as inactive or inconclusive; also: % is scaled to controls: 0 for no effect and ±100 for the full control effect)
How it was run: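 GLuc-SERCaMP-expressing SH-SY5Y cells, pretreated 16 h with compound, are challenged with thapsigargin to empty ER calcium stores; after 4 h, coelenterazine is added directly to the medium and luminescence is imaged.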

[11] = biological target: 3',5'-cyclic-AMP phosphodiesterase 4B (Homo sapiens) (UniProt Q07343); experiment: qHTS Assay for Inhibitors of PDE-IV (AID 607; active = well fitted activation curve with a large enough effect in the main read-out, with a control signal flat, not every such curve was filed as active; also: % of control where 0% means no effect)
Chain of 3',5'-cyclic-AMP phosphodiesterase 4B (Homo sapiens) (Q07343 whole entry, looked up): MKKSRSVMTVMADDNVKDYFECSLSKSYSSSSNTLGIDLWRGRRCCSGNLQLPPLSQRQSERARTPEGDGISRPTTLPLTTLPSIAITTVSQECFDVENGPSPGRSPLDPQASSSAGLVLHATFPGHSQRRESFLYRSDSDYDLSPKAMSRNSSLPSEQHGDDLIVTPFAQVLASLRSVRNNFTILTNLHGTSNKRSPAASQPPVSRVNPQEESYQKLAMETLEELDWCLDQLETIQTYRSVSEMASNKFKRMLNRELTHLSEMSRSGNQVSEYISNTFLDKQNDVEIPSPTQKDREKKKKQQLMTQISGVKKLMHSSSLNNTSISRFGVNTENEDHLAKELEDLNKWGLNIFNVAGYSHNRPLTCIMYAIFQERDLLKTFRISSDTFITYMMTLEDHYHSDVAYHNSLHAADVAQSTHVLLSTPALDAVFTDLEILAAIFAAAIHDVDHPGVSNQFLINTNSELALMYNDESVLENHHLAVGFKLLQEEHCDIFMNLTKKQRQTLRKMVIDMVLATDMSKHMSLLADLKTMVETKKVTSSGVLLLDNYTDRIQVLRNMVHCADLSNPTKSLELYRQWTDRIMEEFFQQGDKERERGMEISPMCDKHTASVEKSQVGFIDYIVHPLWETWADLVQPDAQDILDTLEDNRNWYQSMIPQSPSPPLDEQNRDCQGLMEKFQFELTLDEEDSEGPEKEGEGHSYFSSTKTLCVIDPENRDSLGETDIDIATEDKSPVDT
How it was run: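 HEK293 ACTOne cells with CNG channel (1000/well), endogenous PDE4; membrane potential dye, compounds up to 22.9 uM final. Fluorescence Ex 535/Em 590; RO 20-1724 (100 uM final) as reference.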

[12] = biological target: Cytochrome P450 3A4 (Homo sapiens) (UniProt P08684); experiment: qHTS Assay for Inhibitors and Substrates of Cytochrome P450 3A4 (AID 884; active = well fitted curve in the direction sought with a large enough effect; an effect the other way counts as inactive or inconclusive; also: potency is read from the fitted curve at half-maximal effect; nearly all actives have a fitted effect of over 50% in size)
How it was run: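 20 nM human CYP3A4 with 25 uM Luciferin-PPXE (at KM) in 200 mM KPO4, preincubated 10 min with compound; NADPH regeneration started a 60 min RT reaction. Luciferin detected by luminescence, normalized to 57 uM ketoconazole as full inhibition.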

[13] = biological target: Lysosomal acid glucosylceramidase (Homo sapiens) (UniProt P04062); experiment: Glucocerebrosidase-p2 (AID 348; in the data active = potency below about 10 µM; also: potency is read from the fitted curve at half-maximal effect); conditions: purified GBA, blue fluorogenic substrate, 40 min
Chain of Lysosomal acid glucosylceramidase (Homo sapiens) (P04062 whole entry, looked up): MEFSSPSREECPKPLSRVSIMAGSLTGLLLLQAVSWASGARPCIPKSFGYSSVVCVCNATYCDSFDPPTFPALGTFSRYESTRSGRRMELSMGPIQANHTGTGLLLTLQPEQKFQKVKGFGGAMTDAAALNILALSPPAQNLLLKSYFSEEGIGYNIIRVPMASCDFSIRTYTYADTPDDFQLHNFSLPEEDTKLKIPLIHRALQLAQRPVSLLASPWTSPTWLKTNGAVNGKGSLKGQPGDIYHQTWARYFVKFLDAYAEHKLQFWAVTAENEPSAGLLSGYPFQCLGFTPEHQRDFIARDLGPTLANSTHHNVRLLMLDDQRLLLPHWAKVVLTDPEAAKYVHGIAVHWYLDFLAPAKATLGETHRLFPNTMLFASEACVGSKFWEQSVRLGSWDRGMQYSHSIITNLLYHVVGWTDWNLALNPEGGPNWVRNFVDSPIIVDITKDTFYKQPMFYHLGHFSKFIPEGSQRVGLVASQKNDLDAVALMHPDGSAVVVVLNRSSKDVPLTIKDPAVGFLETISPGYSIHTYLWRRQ
How it was run: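 Compounds titrated from 0.6 nM upwards against 0.2 nM enzyme in pH 5.9 citric acid/KH2PO4, taurocholate, tween-20; blue fluorogenic substrate 80 uM, 40 min room temperature, stopped and read Ex 365/Em 440 for AC50.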

[14] = biological target: Ubiquitin carboxyl-terminal hydrolase 1 (Homo sapiens) (UniProt O94782); experiment: Inhibitors of USP1/UAF1: Pilot qHTS (AID 504865; active = well fitted curve in the direction sought with a large enough effect; an effect the other way counts as inactive or inconclusive; also: potency is read from the fitted curve at half-maximal effect; nearly all actives have a fitted effect of over 35% in size)
Chain of Ubiquitin carboxyl-terminal hydrolase 1 (Homo sapiens) (O94782 whole entry, looked up): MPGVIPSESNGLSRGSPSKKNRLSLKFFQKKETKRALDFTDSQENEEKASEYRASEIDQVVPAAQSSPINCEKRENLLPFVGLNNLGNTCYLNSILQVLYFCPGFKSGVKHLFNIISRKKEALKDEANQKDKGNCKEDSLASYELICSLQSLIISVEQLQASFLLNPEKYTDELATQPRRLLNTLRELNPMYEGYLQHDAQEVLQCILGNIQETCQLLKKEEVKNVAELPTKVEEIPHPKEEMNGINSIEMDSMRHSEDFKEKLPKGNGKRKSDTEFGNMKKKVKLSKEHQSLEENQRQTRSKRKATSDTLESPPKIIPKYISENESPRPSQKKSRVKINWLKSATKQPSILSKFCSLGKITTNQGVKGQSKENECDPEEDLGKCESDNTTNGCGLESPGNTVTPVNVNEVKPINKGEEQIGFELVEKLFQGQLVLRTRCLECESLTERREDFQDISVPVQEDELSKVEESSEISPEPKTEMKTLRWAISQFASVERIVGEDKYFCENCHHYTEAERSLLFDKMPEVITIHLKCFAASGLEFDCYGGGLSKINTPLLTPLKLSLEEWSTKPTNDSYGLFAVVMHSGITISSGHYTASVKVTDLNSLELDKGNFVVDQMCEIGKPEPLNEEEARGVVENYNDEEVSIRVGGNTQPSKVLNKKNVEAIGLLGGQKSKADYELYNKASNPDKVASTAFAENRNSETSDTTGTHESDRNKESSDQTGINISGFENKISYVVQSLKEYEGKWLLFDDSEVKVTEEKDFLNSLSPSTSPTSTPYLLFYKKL
How it was run: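 USP1/UAF1 complex at 1 nM preincubated 15 min at room temperature with compound, then Ub-Rho substrate added at 150 nM final. Fluorescence (480/540 nm) read kinetically in 50 mM HEPES pH 7.8, 0.5 mM EDTA, 1 mM TCEP, 0.1 mg/ml BSA, 0.01% Tween-20.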

[15] = measured here: cell count channel max response
[16] = measured here: lipid channel max response

FC(F)(F)c1ccccc1-c1nccc(NCc2ccccc2)n1
active: Potency [2] 12.6 µM
inactive: activity change, negative = inhibition [1] -1.94% | activity change, negative = inhibition [3] -3.71% | activity, negative = inhibition [4] -13.7% | Potency [5] > 46 µM | Potency [6] > 46 µM | Potency [7] | Potency [8] | activity change, negative = inhibition [9] 6.15% | outcome [10]
0.814%: max response [9, 15]
5.46%: max response [9, 16]

N#Cc1cccc(NC(=O)N2CC[C@@]3(CCCN(C(=O)c4ccco4)C3)C2)c1
14%: max response [9, 16]
4.12%: max response [9, 15]
inactive: activity change, negative = inhibition [1] -2.67% | Potency [2] | activity change, negative = inhibition [3] 3.83% | activity, negative = inhibition [4] -1.84% | Potency [6] > 46 µM | Potency [7] | Potency [11] | Potency [8] | activity change, negative = inhibition [9] 6.04% | outcome [10]

COc1ccc(CNc2nc(-c3ccoc3)nc3ccccc23)c(OC)c1
2.43%: max response [9, 16]
inactive: activity change, negative = inhibition [1] -10.8% | activity change, negative = inhibition [3] -8.73% | activity, negative = inhibition [4] 6.96% | Potency [5] > 46 µM | Potency [6] > 46 µM | Potency [7] | Potency [11] | activity change, negative = inhibition [9] 11% | outcome [10]
-6.93%: max response [9, 15]

Cc1cccc(CNc2ncnc3ccc(-c4c(C)noc4C)cc23)c1
inactive: activity change, negative = inhibition [1] 14.8% | Potency [5] > 46 µM | Potency [6] > 46 µM | Potency [7] | Potency [8] | activity change, negative = inhibition [9] -3.45% | outcome [10]
-10.6%: max response [9, 16]
-9.91%: max response [9, 15]
active: Potency [2] 5.01 µM | Potency [12] 0.794 µM

COCC(=O)N1CCC2(CCN(Cc3ccc(C#N)cc3)CC2)CC1
24.9%: max response [9, 16]
inactive: activity change, negative = inhibition [1] -9.28% | activity, negative = inhibition [4] -0.16% | Potency [6] > 46 µM | Potency [7] | Potency [11] | activity change, negative = inhibition [9] 4.27% | outcome [10]
17%: max response [9, 15]

O=c1c(-c2ccc(F)cc2)nc2cnc(N3CCOCC3)nc2n1-c1ccccc1
inactive: Potency [13] > 11.4 µM | Potency [5] > 9.22 µM | Potency [6] > 46 µM | Potency [7] | activity change, negative = inhibition [9] -4.64% | outcome [10]
7.89%: max response [9, 15]
5.39%: max response [9, 16]

Cc1cnc(CNc2cc(-c3ccoc3)ncn2)cn1
active: Potency [2] 25.1 µM
14.7%: max response [9, 16]
inactive: activity change, negative = inhibition [1] -2.94% | activity change, negative = inhibition [3] 1.34% | activity, negative = inhibition [4] -9.44% | Potency [5] > 46 µM | Potency [6] > 46 µM | Potency [7] | Potency [11] | activity change, negative = inhibition [9] 3.62% | outcome [10]
9.95%: max response [9, 15]

Cc1ccccc1-c1nc(NCc2cccnc2)c2ccccc2n1
-7.11%: max response [9, 15]
inactive: activity change, negative = inhibition [1] -6.01% | activity change, negative = inhibition [3] -1.21% | activity, negative = inhibition [4] 3.29% | Potency [5] > 46 µM | Potency [6] > 46 µM | Potency [7] | Potency [8] | activity change, negative = inhibition [9] 1.87% | outcome [10]
active: Potency [2] 0.501 µM | Potency [12] 0.501 µM | Potency [14] 28.2 µM
-4.19%: max response [9, 16]
